# In the supplement of paper PMC8728848:
# The entries come from a sample that favours the strongest signals as a whole.
# B1: rAAL (Agrocybe aegerita), Q6WY08 (protein)
# chain: MQGVNIYNISAGTSVDLAAPVTTGDIVTFFSSALNLNAGAGNPNNTTLNLFAENGAYLLHIAFRLQENVIIFNSRQPDGPWLVEQAVSDVANQFAGIDGKAMVTVFDHGDKYQVVINEKTVIQYTKQISGLTLSLSYNATEETSIFSTVVEAVTYTGLALEHHHHHH
# Experiments:
# Assay in all cases: glycan array binding signal (z-score within array); higher = stronger binding
# Conditions in all cases: glycan notation: IUPAC condensed, linker removed; mutation: R85A
# [1] = target: Fuc(a1-2)Gal(b1-3)GlcNAc(b1-2)Man(a1-3)[Fuc(a1-2)Gal(b1-3)GlcNAc(b1-2)Man(a1-6)]Man(b1-4)GlcNAc(b1-4)GlcNAc
# Procedure, shortened: (§1)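 Negative Z-scores can be read as non-binding. The Z-score is calculated within each array and then averaged across arrays of one protein sequence at different concentrations or buffers and across linkers. Arrays, 3228 in all, were curated from the Consortium for Functional Glycomics database and kept only where the protein sequence was available.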
# Fuc(a1-2)Gal6S(b1-4)Glc = target: Fuc(a1-2)Gal6S(b1-4)Glc
# Procedure, shortened: as §1
# [2] = target: Fuc(a1-2)[Gal(a1-3)]Gal(b1-3)GlcNAc(b1-2)Man(a1-3)[Fuc(a1-2)[Gal(a1-3)]Gal(b1-3)GlcNAc(b1-2)Man(a1-6)]Man(b1-4)GlcNAc(b1-4)GlcNAc
# Procedure, shortened: as §1
# [3] = target: Fuc(a1-2)[Gal(a1-3)]Gal(b1-4)GlcNAc
# Procedure, shortened: as §1
# [4] = target: Fuc(a1-3)[Gal(b1-4)]Glc6S
# Procedure, shortened: as §1
# [5] = target: Fuc(a1-3)[Gal(b1-4)]GlcNAc(b1-3)Gal(b1-3)[Fuc(a1-4)]GlcNAc
# Procedure, shortened: as §1
# Gal(a1-3)Gal(b1-4)Glc = target: Gal(a1-3)Gal(b1-4)Glc
# Procedure, shortened: as §1
# Gal(a1-4)Gal(b1-4)Glc = target: Gal(a1-4)Gal(b1-4)Glc
# Procedure, shortened: as §1
# [6] = target: Gal(b1-3)Gal(b1-4)GlcNAc(b1-2)Man(a1-3)[Gal(b1-3)Gal(b1-4)GlcNAc(b1-2)Man(a1-6)]Man(b1-4)GlcNAc(b1-4)GlcNAc
# Procedure, shortened: as §1
# [7] = target: Gal(b1-3)GlcNAc(b1-2)Man(a1-3)[Gal(b1-3)GlcNAc(b1-2)Man(a1-6)]Man(b1-4)GlcNAc(b1-4)GlcNAc
# Procedure, shortened: as §1
# [8] = target: Gal(b1-3)GlcNAc(b1-3)Gal(b1-4)GlcNAc(b1-6)[Gal(b1-3)GlcNAc(b1-3)]Gal(b1-4)Glc
# Procedure, shortened: as §1
# Gal3S(b1-3)GalNAc = target: Gal3S(b1-3)GalNAc
# Procedure, shortened: as §1
# Gal3S(b1-3)GlcNAc = target: Gal3S(b1-3)GlcNAc
# Procedure, shortened: as §1
# Gal3S(b1-4)Glc = target: Gal3S(b1-4)Glc
# Procedure, shortened: as §1
# Gal3S(b1-4)Glc6S = target: Gal3S(b1-4)Glc6S
# Procedure, shortened: as §1
# Gal3S(b1-4)GlcNAc6S = target: Gal3S(b1-4)GlcNAc6S
# Procedure, shortened: as §1
# Gal4S6S(b1-4)GlcNAc = target: Gal4S6S(b1-4)GlcNAc
# Procedure, shortened: as §1
# Gal6S(b1-4)Glc6S = target: Gal6S(b1-4)Glc6S
# Procedure, shortened: as §1
# [9] = target: GlcNAc(b1-2)Man(a1-3)[GlcNAc(b1-2)Man(a1-6)]Man(b1-4)GlcNAc(b1-4)GlcNAc
# Procedure, shortened: as §1
# [10] = target: GlcNAc(b1-3)Gal(b1-4)GlcNAc(b1-3)Gal(b1-4)GlcNAc
# Procedure, shortened: as §1
# Neu5Ac(a2-3)Gal(b1-4)Glc = target: Neu5Ac(a2-3)Gal(b1-4)Glc
# Procedure, shortened: as §1
# Neu5Ac(a2-3)GalNAc = target: Neu5Ac(a2-3)GalNAc
# Procedure, shortened: as §1
# [11] = target: Neu5Ac(a2-6)Gal(b1-4)GlcNAc(b1-3)GalNAc
# Procedure, shortened: as §1
# Neu5Ac(a2-8)Neu5Ac = target: Neu5Ac(a2-8)Neu5Ac
# Procedure, shortened: as §1
binder,measurement,setting,value
B1,glycan array binding signal (z-score),[1],-0.123
same,glycan array binding signal (z-score),Fuc(a1-2)Gal6S(b1-4)Glc,-0.131
same,glycan array binding signal (z-score),[2],-0.093
same,glycan array binding signal (z-score),[3],-0.127
same,glycan array binding signal (z-score),[4],-0.13
same,glycan array binding signal (z-score),[5],-0.132
same,glycan array binding signal (z-score),Gal(a1-3)Gal(b1-4)Glc,1.02
same,glycan array binding signal (z-score),Gal(a1-4)Gal(b1-4)Glc,-0.133
same,glycan array binding signal (z-score),[6],9.2
same,glycan array binding signal (z-score),[7],-0.072
same,glycan array binding signal (z-score),[8],0.051
same,glycan array binding signal (z-score),Gal3S(b1-3)GalNAc,14.6
same,glycan array binding signal (z-score),Gal3S(b1-3)GlcNAc,3.42
same,glycan array binding signal (z-score),Gal3S(b1-4)Glc,3.77
same,glycan array binding signal (z-score),Gal3S(b1-4)Glc6S,4.38
same,glycan array binding signal (z-score),Gal3S(b1-4)GlcNAc6S,0.209
same,glycan array binding signal (z-score),Gal4S6S(b1-4)GlcNAc,-0.136
same,glycan array binding signal (z-score),Gal6S(b1-4)Glc6S,-0.121
same,glycan array binding signal (z-score),[9],-0.127
same,glycan array binding signal (z-score),[10],-0.136
same,glycan array binding signal (z-score),Neu5Ac(a2-3)Gal(b1-4)Glc,0.216
same,glycan array binding signal (z-score),Neu5Ac(a2-3)GalNAc,-0.131
same,glycan array binding signal (z-score),[11],1.17
same,glycan array binding signal (z-score),Neu5Ac(a2-8)Neu5Ac,-0.125
